# Rows were chosen to be rich in hits. Some 2% of all compounds tested hit in one or more screens of this group.
# A3A deaminase: blocks human APOBEC3A ssDNA deamination; P31941; inhibition, % at 20 µM; 0.41% of 330,000 active; AID 493011; recombinant A3A, FAM/TAMRA ssDNA deamination fluorescence;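 active = at least 40% inhibition at 20 µM here, with at most 30% in a related deaminase screen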;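 note: plate controls were A3A with DMSO for no effect and wells lacking A3A enzyme for full effect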
# NPR1 activator: GC-A (human) enzyme activation; P16066; HEK293 GC-A cells, cGMP TR-FRET, EC30 ANP; 0% at EC30 ANP, 100% saturating ANP; activation, % at 10 µM; 0.14% of 370,000 active; AID 1671463; in the data active = activation above about 40%
# APOBEC3G inh: blocks human APOBEC3G single-stranded DNA deamination; recombinant A3G, ssDNA deamination FAM/TAMRA fluorescence; inhibition, % at 20 µM; 0.28% of 330,000 active; AID 493012;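 active = inhibition of at least 40% at 20 µM, with no more than 30% in the related APOBEC3A deaminase screen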;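 note: plate controls were DMSO wells with A3G for no effect and wells lacking A3G enzyme for full effect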
# GC-B act: GC-B (human) receptor activation; P20594; HEK293-GC-B cells, CNP EC30, cGMP TR-FRET; 0% at EC30 CNP, 100% saturating CNP; activation, % at 10 µM; 0.11% of 370,000 active; AID 1920062;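 active = activation at 10 µM reaching about 35% in either raw or pattern-adjusted values, limit read from the data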
# Neddylation inh: cullin neddylation inhibition; TR-FRET cullin neddylation, biochemical; inhibition, % at 25 µM; 0.58% of 360,000 active; AID 651699; in the data active = inhibition above about 36%
# PfGluPho inh: PfG6PD (Plasmodium falciparum) enzyme inhibition. inhibition, % at 20 µM. PfGluPho enzyme, NADPH resazurin-diaphorase fluorescence. 0.78% of 350,000 active. AID 504690;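 active = inhibition reaching at least a set limit at 20 µM in the primary screen, cut at about 59% in these data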;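 note: 0% = DMSO wells with substrate and 100% = DMSO wells lacking glucose-6-phosphate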
# PfG6PD confirm: PfG6PD inhibition, single-dose confirmed. inhibition, % at 20 µM. shares compounds with PfGluPho inh. 34% of 2,400 active. recombinant PfGluPho, NADPH-diaphorase-resazurin fluorescence;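 active = inhibition of at least 50% at 20 µM in any single replicate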;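 note: 0% = DMSO with substrate and 100% = DMSO lacking glucose-6-phosphate substrate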
# Diaph ctr 10uM: inhibits diaphorase or oxidizes, flagging false PfG6PD hits. diaphorase-coupled resazurin reduction, fluorescence, NADPH 10 uM. 39% of 820 active. shares compounds with PfGluPho inh. AID 504862. inhibition, % at 20 µM;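 active = average inhibition reaching 50% or more with the compound at 20 µM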;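 note: resorufin red fluorescence formed as diaphorase reduces resazurin using NADPH; 0% = DMSO with enzyme and 100% = DMSO without enzyme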
# Diaphorase 30uM: counter-screen for P. falciparum G6PD inhibitors: diaphorase inhibitors, oxidizers | shares compounds with PfGluPho inh | Diaphorase/resazurin coupled assay, resorufin fluorescence, 30 uM NADPH | inhibition, % at 20 µM | 29% of 820 active | AID 504863;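 active = inhibition averaging 50% or more, tested at 20 µM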;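 note: 0% = DMSO with enzyme and 100% = DMSO wells lacking diaphorase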
# * marks the source's active call; other numbers are inactive results; · = no result given.
SMILES,A3A deaminase,NPR1 activator,APOBEC3G inh,GC-B act,Neddylation inh,PfGluPho inh,PfG6PD confirm,others
C#CCNC(=O)C[C@H]1C[C@@]2(C(=O)OC)C(=C[C@H](C(C)C)O[C@@H]2C2CC2)N(CCC2=CCCCC2)C1=O,·,-2,·,-7,·,·,·,
COc1ccccc1NS(=O)(=O)c1cc(N)ccc1N1CCCC1,-5,-4,0,2,21,70*,22,
CC(=O)Nc1c(C(=O)Nc2ccc3c(c2)OCO3)oc2ccccc12,-4,2,-2,-5,6,17,·,
Cc1cccc(OCC(=O)NCC(=O)N/N=C/c2c(C)[nH]c3ccccc23)c1,-10,-4,-2,-3,6,63*,26,
CC1CCCC2(C1)NC(=S)c1c(sc3c1CCCC3)N2 (stereo unspecified),0,2,4,1,-5,64*,11,
COc1cc2[nH]c(Cl)c([N+](=O)[O-])c2cc1OC,-1,-6,-3,5,2,104*,21,
COC(=O)C1CN(C2CCCC2)CCS(=O)(=O)N1Cc1cn(Cc2ccc(Cl)cc2)nn1 (stereo unspecified),·,1,·,6,·,·,·,
CCOC(=O)C1=C(C)Nc2ccc(C)cc2S1,-4,0,-6,2,-16,33,·,
O=C(COc1cccc2ccccc12)N/N=C/c1ccccc1OCc1ccc(C(=O)O)cc1,-4,-7,-6,-3,-9,77*,45,
O=c1c2cc(F)ccc2sn1-c1ccccc1Cl,·,-3,·,12,-26,123*,110*,Diaph ctr 10uM=-33;Diaphorase 30uM=2
COc1ccc(C(=O)Nc2sc3c(c2C(=O)NCc2ccco2)CCCC3)cc1OC,-2,24,-1,27,18,10,·,
CC(C)c1ccccc1-n1c(SCc2cc(=O)oc3ccc4ccccc4c23)nnc1-c1cccnc1,-2,-30,-10,-17,23,61*,-15,
CCOC(=O)[C@@]12CCCC=C1N(CCc1ccc(Cl)cc1)C(=O)[C@H]2CC(=O)NCc1ccccc1,·,0,·,-2,·,·,·,
O=C(CSc1nnc2c(n1)[nH]c1ccccc12)Nc1cccc(S(=O)(=O)N2CCOCC2)c1,15,6,6,-2,-11,62*,16,
CC(=O)Nc1ccc(NC2=C/C(=N/S(=O)(=O)c3cccs3)c3ccccc3C2=O)cc1,-2,0,-5,5,-36,87*,73*,Diaph ctr 10uM=73*;Diaphorase 30uM=76*
COC(=O)N1C[C@H](OC(=O)c2ccc(-c3ccccc3)cc2)[C@H]2C[C@@H]1c1ccccc1O2,·,0,·,-1,·,·,·,
S=c1[nH]nc(Nc2ccc(Cl)cc2)s1,-3,2,18,-1,3,65*,36,
O=C(CN(Cc1ccco1)C(=O)c1ccccc1)Nc1ccc(Cl)c(Cl)c1,-4,0,-5,-4,-14,62*,18,
CCn1c2ccccc2c2nc3cc(S(=O)(=O)N4CCOCC4)ccc3nc21,·,·,·,·,-18,100*,61*,Diaph ctr 10uM=-9;Diaphorase 30uM=3
O=C(N=Nc1c(O)[nH]c2ccccc12)c1cc(-c2cccs2)[nH]n1,1,0,0,3,-18,92*,39,
COc1ccc(-c2nc3ccccc3[nH]2)cc1,-4,8,-4,2,27,61*,15,
CCc1ccc2[nH]cc(S(=O)(=O)c3ccc(C)c(C)c3)c(=O)c2c1,-1,-2,-5,-6,3,-16,·,
FC(F)(F)c1ccccc1CN1CCCc2nc(-c3ccc(Br)cc3)ccc21,·,4,·,-1,·,·,·,
COC(=O)CCCC1=CC2=CC(=O)C(C)(OC(=O)c3cccs3)C(=O)C2=CN1Cc1ccc2c(c1)OCO2 (stereo unspecified),-1,9,-5,3,-48,43,·,
O=S1(=O)c2ccc(N3CCSCC3)cc2Oc2ccccc2CN1Cc1cn(Cc2ccc(F)cc2)nn1,·,2,·,2,·,·,·,
COc1cccc(NC(=O)c2ccc(-c3ccc([N+](=O)[O-])cc3)o2)c1,-1,0,-8,3,-19,64*,6,
CCN(CC)CCOC(=O)c1ccc(N/C=C(/C#N)c2nc(-c3ccc4c(c3)OCO4)cs2)cc1,-1,4,-14,2,23,10,·,
COC(=O)[C@]12C[C@H](CC(=O)N3CCN(C(=O)C4CC4)CC3)C(=O)N(Cc3cccc4ccccc34)C1=C[C@H](COCc1ccccc1)O[C@@H]2C,·,-5,·,1,·,·,·,
